RE007 growth inh: less growth of the S. pombe RE007 Vpr strain; S. pombe RE007 Vpr strain, BacTiter-Glo ATP luminescence, 24 h; AID 651644; Potency, µM (top dose mostly 92.2 µM), most hits filed as inhibitors; 360,000 compounds, 0.21% hits; active means well fitted falling curve with a large enough effect; inconclusive means small, poorly fitted or top-dose-only effect; inactive means no such curve, though single readings can be large or run the other way; further: nearly all actives have a fitted effect of over 50% in size
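Fission yeast RE007 carrying one integrated HIV-1 vpr copy, seeded at OD 0.01 in PMG+AL medium with 23 nL pinned compound. Grown 24 h at 30 degrees; viability read by BacTiter-Glo luminescence after 5 min.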
Tb PYK inh: blocks Trypanosoma brucei pyruvate kinase; TbPYK enzyme, Kinase-Glo Plus ATP luminescence, 45 min; Q57TT1; 410,000 compounds, 0.12% hits; Potency, µM (highest dose often 76.8 µM), usual class: inhibitors; AID 624173; further: nearly all actives have a fitted effect of over 50% in size
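Assay buffer: 50 mM TEA pH 7.2, 100 mM KCl, 10 mM MgCl2, 0.05% BSA, 0.01% Tween-20. Pyruvate kinase from T. brucei plus substrate met compound, then ADP (130 uM final). Luminescence was read post 45 min RT.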
AMA1 RON2 block: inhibitors of Plasmodium falciparum AMA1-RON2 interaction. AlphaScreen AMA1-biotinylated RON2 peptide binding. Potency, µM (top dose mostly 58.2 µM), usual class: inhibitors. 360,000 compounds, 0.2% hits; further: nearly all actives have a fitted effect of over 45% in size
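AMA1 (3D7) with his tag at 25 nM final met compounds first, then biotinylated RON2 peptide at 25 nM; detection used donor plus acceptor beads, 10 µg/mL apiece, read by AlphaScreen after 30 min at room temperature.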
Sm TGR inh: S. mansoni TGR enzyme inhibition; purified TGR, DTNB reduction, TNB absorbance 405 nm; AID 485364; 360,000 compounds, 3% hits; Potency, µM (titrated, usually from 114 µM), usual class: inhibitors; Q962Y6; further: nearly all actives have a fitted effect of over 60% in size
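Kinetic colorimetric format: TGR-catalysed, NADPH-driven DTNB reduction monitored via TNB absorbance. Enzyme dispensed at 20 nM; compound exposure 15 min at room temperature before reaction start.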
LmPK inh: LmPK (Leishmania mexicana) enzyme inhibition | Q27686 | purified LmPK, Kinase-Glo ATP luminescence, 1 h | Potency, µM (series often up to 57.5 µM), hits mostly inhibitors | 290,000 compounds, 0.37% hits | AID 1721
Target sequence (Q27686 whole entry, looked up): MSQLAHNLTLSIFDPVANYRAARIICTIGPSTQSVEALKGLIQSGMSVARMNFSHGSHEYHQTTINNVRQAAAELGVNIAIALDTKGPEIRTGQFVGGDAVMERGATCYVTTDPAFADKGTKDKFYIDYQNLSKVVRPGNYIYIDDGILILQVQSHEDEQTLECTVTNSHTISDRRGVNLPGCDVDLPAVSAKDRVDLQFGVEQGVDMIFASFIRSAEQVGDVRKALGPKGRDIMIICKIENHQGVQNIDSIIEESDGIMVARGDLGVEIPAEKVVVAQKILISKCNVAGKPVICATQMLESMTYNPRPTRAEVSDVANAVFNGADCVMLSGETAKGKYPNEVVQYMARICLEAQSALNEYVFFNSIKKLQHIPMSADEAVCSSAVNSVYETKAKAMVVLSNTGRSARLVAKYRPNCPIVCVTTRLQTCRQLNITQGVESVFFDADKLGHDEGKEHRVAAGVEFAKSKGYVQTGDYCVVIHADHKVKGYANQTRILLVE
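Purified LmPK (0.1 nM) with 0.5 mM PEP and 0.1 mM ADP in imidazole buffer pH 7.2 with MgCl2/KCl, 1 h at room temperature. ATP formed was read by luciferase luminescence and normalized to no-enzyme and uninhibited controls.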
Numbers stand for hits; - = inactive; ? = inconclusive; . = no result given; ! = a repeat was not active; [ ] = remark or other dose. An excerpt weighted towards active compounds, which were near 3.2% of everything screened. Unless noted, the call rests on the fitted dose curve; in most records, active means well fitted curve in the direction sought with a large enough effect; inconclusive means small, poorly fitted or top-dose-only effect, or another doubt; inactive means no such curve, though single readings can be large; an effect the other way counts as inactive or inconclusive.

SMILES | RE007 growth inh | Tb PYK inh | AMA1 RON2 block | Sm TGR inh | LmPK inh
O=C(O)c1cc(-c2ccco2)nc2ccc(Br)cc12 | - | 17.8µM! | ? | 0.708µM | -
COc1cccc(Nc2nnc(-c3cc4ccc(O)cc4oc3=O)s2)c1 | . | - | . | - | .
S=C(Nc1ccc(Cl)cc1)c1nc2ccccc2[nH]1 | 6.3µM | - | - | - | -
O=C(COC(=O)/C=C/c1cccs1)Nc1nc(-c2cccc(Br)c2)cs1 | - | - | - | - | -
Cc1ccc(-c2nn(-c3ccccc3)cc2/C=C/C(=O)O)o1 | - | - | - | 32µM | -
Oc1ccc(C=NNc2nc3ccccc3s2)c(O)c1 | - | - | - | . | .
CNS(=O)(=O)c1cccc(C(=O)OCCCOC(=O)c2cccc(S(=O)(=O)NC)c2)c1 | - | - | - | - | -
O=C(CN1C(=O)C2CCCCN2c2ccc(C(=O)N3CCCC3)cc21)NCc1cccc(Cl)c1 (centres undefined) | . | - | . | - | .
COc1ccc(OC)c(-c2c3cc(O)c(=O)cc-3oc3cc(O)c(O)cc23)c1 | ? | ? | 2µM | ? | -
Cc1ccc(Cn2c(CNC(=O)Cc3cccc([N+](=O)[O-])c3)nc3cccnc32)cc1 | . | - | . | - | .
CCOC(=O)c1ccc(NC(=O)c2ccccc2[N+](=O)[O-])cc1 | - | - | - | - | -
Cc1cc(C)c(S(=O)(=O)/N=C2/C=C(SCC(=O)O)C(=O)c3ccccc32)cc1C | ? | ? | - | 3.5µM | -
COC(=O)C1=C(C)NC(C)=C(C(=O)OC)C1c1ccc(-c2cc(Cl)ccc2Cl)o1 | - | - | - | - | -
CSc1ccc(C(=O)C2CCCN(C(=O)c3nn(C)c(=O)c4ccccc34)C2)cc1 (centres undefined) | - | - | - | 14µM | -
N#CC1=C(N)Oc2c(ccc3cccnc23)C1c1ccccc1 (centres undefined) | - | - | - | 40µM | -
CC(C)CN(CCCNC(=O)Cn1ncc2c3ccccc3n(C)c2c1=O)CC(C)C | . | - | . | - | .
Cc1cccc(NC(=O)Cn2c(=O)c3cccn3c3ccccc32)c1C | . | - | . | - | .
O=C(O)c1ccc2c(c1)C(=O)/C(=C\c1ccco1)C2=O | - | ? | - | 7.1µM | -
CCCCn1cc(S(=O)(=O)c2cc(C)ccc2C)c(=O)c2cc(F)c(F)cc21 | . | - | . | - | .
CSc1ccc(CCNc2ncnc3onc(C)c23)cc1 | . | - | . | - | .
O=C1C=CC(=O)N1c1ccccc1N1C(=O)C=CC1=O | - | ? | - | . | .
O=C1c2ccccc2C(=O)N1CCSc1n[nH]c(=S)s1 | - | 28µM | - | - | -
COc1cccc(NC(=O)C2CCCN(S(=O)(=O)c3ccc4[nH]c(=O)ccc4c3)C2)c1 (centres undefined) | . | - | . | - | .
COc1ccc(N(CC(=O)NCc2ccco2)S(C)(=O)=O)cc1Cl | - | - | - | 79.4µM | -
Cc1ccccc1-c1cc2c(nn1)-c1ccccc1C2=O | - | - | - | - | 5µM
SMILES | RE007 growth inh | Tb PYK inh | AMA1 RON2 block | Sm TGR inh | LmPK inh
Cc1ccc(/C=C/C(=O)N2CC(C)CC(C)C2)o1 (centres undefined) | ? | ? | - | 2.8µM | -
CCCn1c(N)c(C(c2ccc(OC)cc2)N2CCN(c3ccccc3)CC2)c(=O)[nH]c1=O (centres undefined) | - | - | - | 2µM | -
O=C(c1ccco1)N1CCN(C(=O)c2cc(-c3ccncc3)nc3ccc(Br)cc23)CC1 | - | - | - | . | .
N#Cc1c2c(c(N3CCN(c4ccccn4)CC3)n3c1nc1ccccc13)CCC2 | . | . | . | 40µM | -
CCC(=O)N(Cc1ccc(S(N)(=O)=O)cc1)C1CC(=O)N(c2ccc(OC)cc2)C1=O (centres undefined) | - | - | - | 28.2µM | -
CCOc1ccc2c(c1)-c1c(ssc1=S)C(C)(C)N2C(=O)CSC1=NCCS1 | - | - | 10µM | - | -
COc1ccc(-c2csc(-c3nc(-c4ccc(Br)s4)cs3)n2)cc1F | . | - | . | - | .
CCN(CC)c1cc(C)c2cc(NC(=O)c3ccccc3Cl)ccc2n1 | . | - | . | - | .
COCCn1c(SCC(=O)NCc2ccco2)nnc1C(C)C | - | - | - | 45µM | -
CCc1ccc(NCc2cc3cc4c(cc3n(CC(=O)Nc3ccc(Cl)cc3)c2=O)OCO4)cc1 | . | - | . | ? | .
C/C(=N\Nc1nc2ccccc2s1)c1cccs1 | 35µM | - | ? | - | -
Cc1occc1C(=O)NC(C)C1CCCO1 (centres undefined) | - | - | - | 22µM | -
CCn1ccc2c(OCC(=O)Nc3ccccc3C(F)(F)F)cccc2c1=O | . | - | . | - | .
C/C(=N\OCc1nc2ccccc2c(=O)n1/N=C/c1cc(C)cc([N+](=O)[O-])c1O)c1ccccc1 | - | - | - | - | -
CC(C)(C)CC(=O)NCC(c1ccc2c(c1)OCO2)N1CCN(c2ccccc2)CC1 (centres undefined) | . | - | . | - | .
CCOc1ccccc1NC(=O)C1CCCN(S(=O)(=O)c2cccs2)C1 (centres undefined) | . | - | . | - | .
COc1ccc(NC(=O)Nc2cc(C(=O)NCc3ccc(C)cc3)ccc2N2CCCC2)cc1 | . | - | . | - | .
CCCCC(=O)Nc1ccc2c(c1)nc1n2CCN(CCOC)C1 | - | - | - | - | -
O=c1c2cc([N+](=O)[O-])ccc2sn1-c1ccccc1 | 5.62µM | 4.47µM | - | . | .
COc1ccc(CC2C(=O)N(C)C(=O)N(C)C2=O)c(OC)c1 | - | - | - | ? | -
CC(NC(=O)CSc1n[nH]c(-c2ccccc2Cl)n1)c1nc2ccccc2n1C (centres undefined) | . | - | . | - | .
COc1ccc(N2CCN(C(=O)c3ccc4c(c3)NC(=O)C(CSCc3ccc(C)cc3)N4)CC2)cc1 (centres undefined) | . | . | . | ? | -
CCN1/C(=C/c2ccc3cc(C)ccc3[n+]2C)Sc2ccc3sccc3c21 | - | - | - | - | -
CCN(CC)c1ccc(S(=O)(=O)N2CCOCC2)cc1NC(=O)COC(=O)/C=C/c1ccccc1 | - | - | - | . | .
CCc1ccccc1N1CSC2=C(C#N)C(c3cc(OC)c(OC)cc3OC)CC(=O)N2C1 (centres undefined) | - | 10µM | - | 6.3µM | -
SMILES | RE007 growth inh | Tb PYK inh | AMA1 RON2 block | Sm TGR inh | LmPK inh
Cc1cccc(CNC(=O)C2CCN(c3nn4cc(-c5ccc(F)cc5)nc4s3)CC2)c1 | . | -[15.4 µM] | . | - | .
CCOc1ccc(C(c2c(O)cc(C)n(Cc3ccco3)c2=O)N2CCCCC2)cc1 (centres undefined) | . | - | . | 7.08µM | .
CCc1ccc(CNC(=O)c2cc(=O)[nH]c3ccc(S(=O)(=O)N4CCCCC4)cc23)cc1 | . | - | . | - | .
Cn1cnc(S(=O)(=O)N2CCCC(C(=O)NCc3ccccc3)C2)c1 (centres undefined) | . | - | . | - | .
Cc1ccc2nc(N3C(=O)C(O)=C(C(=O)c4ccco4)C3c3ccc(C)o3)sc2c1 (centres undefined) | - | - | - | 32µM | -
O=C(O)CCc1ccc(-c2cccs2)n1NC(=O)c1ccc(Cl)cc1Cl | - | - | - | - | -
Clc1ccc(-n2c(Cc3ccccc3)nnc2SCc2nc(-c3cccs3)no2)cc1 | . | - | . | - | .
Oc1ccc2c(c1)C1CCCC1(N1CCOCC1)O2 (centres undefined) | - | - | - | 28µM | -
Cc1sc2ccc3sccc3c2[n+]1C | - | 8.91µM | - | - | -
